Screening results from PubChem.
G9a block – G9a (human) methyltransferase inhibition; Q96KQ7; G9a H3K9 monomethylation, AlphaScreen, 2 h; Potency, µM (top dose mostly 102 µM), hits mostly inhibitors; 350,000 compounds, 8.8% hits; AID 504332; note: nearly all actives have a fitted effect of over 75% in size
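Using a bead-based AlphaScreen, monomethylated H3K9 product from 2 h room-temperature reactions (G9a 20 nM, peptide 500 nM, SAM 20 uM) was detected with 0.5 ug/mL rabbit anti-H3K9me1 antibody.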
BAZ2B block – BAZ2B (human) inhibition. Q9UIF8. AlphaScreen BAZ2B-H3K14Ac peptide displacement. Potency, µM (doses to about 114 µM), most hits filed as inhibitors. 360,000 compounds, 4.4% hits. AID 504333; note: nearly all actives have a fitted effect of over 60% in size
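In this displacement format the biotinylated H3(5-23) peptide acetylated at Lys14 serves as ligand at 50 nM, with BAZ2B at 50 nM in PBS pH 7.4 containing 0.01% Tween-20. Donor and acceptor beads are 10 ug/mL final.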
JMJD2A Tudor – JMJD2A Tudor domain (human) inhibition; O75164; AlphaScreen JMJD2A-Tudor / H3K4me3 peptide binding; Potency, µM (doses to about 114 µM), most hits filed as inhibitors; 390,000 compounds, 4.4% hits; AID 504339; note: nearly all actives have a fitted effect of over 50% in size
Sfp PPTase inh – inhibitors of Bacillus subtilis Sfp phosphopantetheinyl transferase | Q9F4F7 | Biochemical Sfp PPTase activity, qHTS | Potency, µM, most hits filed as inhibitors | 310,000 compounds, 3.5% hits | AID 1490;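 note: the enzyme is Sfp with the accession as filed and its product quenches rhodamine fluorescence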
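Reaction rates are the 30-min fluorescence difference (ex 525, em 598 nm) in wells containing 15 nM Sfp, 5 uM rhodamine-CoA and 12.5 uM BHQ-2-YbbR at pH 7.6 with 10 mM MgCl2.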
PLK1 PBD inh – blocks phosphopeptide binding to human PLK1 polo-box domain; P53350; Plk1 PBD binding of FITC phosphopeptide, fluorescence polarization; Potency, µM, hits mostly inhibitors; 360,000 compounds, 2.8% hits; note: series mostly up to about 57 µM; nearly all actives have a fitted effect of over 65% in size
Target sequence (P53350 whole entry, looked up, the tested form may be a part): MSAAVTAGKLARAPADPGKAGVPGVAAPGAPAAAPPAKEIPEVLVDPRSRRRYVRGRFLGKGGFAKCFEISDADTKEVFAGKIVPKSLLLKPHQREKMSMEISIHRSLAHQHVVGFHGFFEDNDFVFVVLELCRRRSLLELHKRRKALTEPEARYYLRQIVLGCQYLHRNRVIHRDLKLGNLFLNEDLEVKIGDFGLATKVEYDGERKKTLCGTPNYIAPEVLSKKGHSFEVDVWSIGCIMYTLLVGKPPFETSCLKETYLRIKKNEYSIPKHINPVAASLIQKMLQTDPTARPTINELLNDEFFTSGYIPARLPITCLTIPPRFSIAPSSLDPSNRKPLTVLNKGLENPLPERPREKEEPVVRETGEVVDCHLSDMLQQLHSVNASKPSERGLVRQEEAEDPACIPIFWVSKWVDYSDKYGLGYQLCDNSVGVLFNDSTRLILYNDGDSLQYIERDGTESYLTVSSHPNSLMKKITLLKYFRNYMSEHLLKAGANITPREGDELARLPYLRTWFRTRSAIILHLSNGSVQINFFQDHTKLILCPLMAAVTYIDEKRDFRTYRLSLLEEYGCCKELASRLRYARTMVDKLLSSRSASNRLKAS
HP1b chromo inh – blocks HP1-beta chromodomain binding to methylated histone tails; Potency, µM (doses to about 114 µM), most hits filed as inhibitors; P83916; 390,000 compounds, 0.56% hits; AID 540317; AlphaScreen HP1-beta / biotin-H3K9me3 peptide binding; note: nearly all actives have a fitted effect of over 70% in size
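HP1-beta protein (50 nM final) preincubated 30 min at room temperature with biotinylated H3(1-18)K9me3 peptide (50 nM) in PBS pH 7.4, 0.01% Tween-20, then compound added for 30 min. AlphaScreen streptavidin donor/nickel chelate acceptor beads (10 ug/mL final), 30 min dark, luminescence read.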
Each line names hits and unclear results; the compound was inactive in the other large screens; ! = a repeat was not active. A selection: hits, their analogues and other compounds. The true share with any hit is near 12%. Calls come from the whole dose curve; as a rule, active = well fitted curve in the direction sought with a large enough effect; inconclusive = small, poorly fitted or top-dose-only effect, or another doubt; inactive = no such curve, though single readings can be large; an effect the other way counts as inactive or inconclusive.

CC[C@@]12C(=O)N(c3cccc(Cl)c3)C(=O)N1[C@H](c1ccc(Br)cc1)[C@@H]1C(=O)N(C(C)(C)C)C(=O)[C@@H]12	JMJD2A Tudor 79µM (no result: Sfp PPTase inh)
CCCC[C@@H](C=O)NC(=O)[C@H](CC(C)C)NC(=O)OCc1ccccc1	none (no result: BAZ2B block, JMJD2A Tudor, PLK1 PBD inh, HP1b chromo inh)
CN(C)CCCN(C(=O)c1ccc(S(=O)(=O)N(C)C2CCCCC2)cc1)c1nc2ccc(Br)cc2s1	BAZ2B block inconclusive, JMJD2A Tudor 35µM, Sfp PPTase inh 40µM (no result: G9a block)
CC(=O)N1CC=CC1(CC(C)C)C(=O)NCc1ccc(C)o1 (centres undefined)	Sfp PPTase inh 45µM (no result: G9a block, BAZ2B block, JMJD2A Tudor, PLK1 PBD inh, HP1b chromo inh)
Cn1c(CCC(=O)Nc2ccc(S(C)(=O)=O)cc2)nc2cc(S(=O)(=O)N3CCOCC3)ccc21	none (no result: G9a block, BAZ2B block, Sfp PPTase inh)
COc1cc(OC)c(NS(=O)(=O)c2ccc3c(c2)NC(=O)CO3)cc1Cl	JMJD2A Tudor 16µM, PLK1 PBD inh 6.7µM
O=C(NC(=S)Nn1cnnc1)c1ccc(F)cc1Cl	G9a block 14µM, BAZ2B block inconclusive, Sfp PPTase inh 50µM, PLK1 PBD inh inconclusive, HP1b chromo inh inconclusive
O=C(NCc1ccccn1)C1(C(F)(F)F)C/C(=C\CCO)CCCO1 (centres undefined)	JMJD2A Tudor 28.2µM! (no result: G9a block, BAZ2B block)
CCCCN(CC(=O)NC1CCCC1)C(=O)C(=O)Nc1ccc2c(c1)OCCO2	JMJD2A Tudor 79µM, PLK1 PBD inh inconclusive
CCOc1cccc(=O)c2c(C)n(CC(=O)c3ccccc3)c(C)c12	G9a block inconclusive, HP1b chromo inh 79µM
O=C(CSc1nccn1-c1ccccc1)NO	BAZ2B block inconclusive
CC1CCN(CCOCCOc2ccc(Cl)cc2Br)CC1	G9a block 10µM, BAZ2B block 79µM, JMJD2A Tudor 4.5µM, Sfp PPTase inh 56µM, HP1b chromo inh inconclusive
NC(=O)CSc1nc2ccc(NC(=O)COc3ccccc3)cc2s1	none (no result: Sfp PPTase inh, PLK1 PBD inh)
Cn1c(=O)c2c(SCC(=O)NCc3ccco3)nc(-c3cccc(F)c3)nc2n(C)c1=O	JMJD2A Tudor inconclusive (no result: Sfp PPTase inh, PLK1 PBD inh)
CC([NH2+][O-])C(C)(C)NO (centres undefined)	G9a block 18µM, BAZ2B block inconclusive, JMJD2A Tudor 22µM, Sfp PPTase inh inconclusive, HP1b chromo inh inconclusive
CC(C)c1ccc(C2/C(=C(\O)c3ccc4c(c3)OCCO4)C(=O)C(=O)N2CCN2CCOCC2)cc1 (centres undefined)	G9a block inconclusive
COC(=O)c1ccccc1NC(=S)NC(NC(=O)COc1ccccc1)C(Cl)(Cl)Cl (centres undefined)	G9a block 2.24µM, PLK1 PBD inh inconclusive
O=C(CCc1ccccc1)Nc1ccc(S(=O)(=O)N2CCCC2)cc1	none (no result: G9a block)
CC(C)Oc1cccc(C2CC(=O)Nc3cc4c(cc32)OCO4)c1 (centres undefined)	G9a block inconclusive, BAZ2B block inconclusive, JMJD2A Tudor inconclusive (no result: Sfp PPTase inh, PLK1 PBD inh)
O=C(NC1CCCCCCC1)c1c(O)c2ccccc2[nH]c1=O	none
Nc1c2c(nc3ccccc13)N(c1ccccc1)CC2	G9a block inconclusive, JMJD2A Tudor 35µM, HP1b chromo inh inconclusive
CCOP(=O)(OCC)C(NC(C)=O)C(=O)c1ccccc1 (centres undefined)	none
Cn1c(=O)oc2cc(S(=O)(=O)Nc3ccc(F)cc3)ccc21	none
Cc1cc([N+](=O)[O-])c2c(c1C)C1C=CCC1C(c1ccccn1)N2 (centres undefined)	G9a block 28µM, Sfp PPTase inh inconclusive (no result: BAZ2B block, JMJD2A Tudor, PLK1 PBD inh, HP1b chromo inh)
O=C(O)c1cc(NC(=S)NC(=O)C(c2ccccc2)c2ccccc2)ccc1Cl	G9a block inconclusive, PLK1 PBD inh 67µM
CCOC(=O)CCN1C(=O)[C@H]2[C@H]3[C@H](O)[C@H](O)C/C(=N/OCC(C)C)[C@H]3CC[C@@H]2C1=O	none (no result: G9a block, BAZ2B block, JMJD2A Tudor, PLK1 PBD inh, HP1b chromo inh)
Cc1ccc(S(=O)(=O)NCCSc2nnnn2-c2ccc(Cl)c(C(=O)O)c2)cc1	none (no result: Sfp PPTase inh, PLK1 PBD inh)
CC1=CC(=O)C(C(C)=Nc2ccccc2Cl)C(=O)O1 (centres undefined)	G9a block 50µM, JMJD2A Tudor inconclusive
CCOC(=O)C1Nc2ccc(C(=O)O)cc2C2C=CCC12 (centres undefined)	BAZ2B block 40µM, JMJD2A Tudor 4µM, Sfp PPTase inh 22µM, PLK1 PBD inh 3µM, HP1b chromo inh 7.9µM
CCOCCCNC(=S)NCCCNc1nc2c(C)c(C)ccc2cc1C#N	G9a block 56µM, Sfp PPTase inh inconclusive
Cc1ccc(S(=O)(=O)Cc2sc3ccccc3[n+]2C)cc1	G9a block 45µM, BAZ2B block 50µM, JMJD2A Tudor 22µM
CCOc1ccc(N=Nc2ccc(N)cc2N)cc1	G9a block inconclusive (no result: BAZ2B block, JMJD2A Tudor, PLK1 PBD inh, HP1b chromo inh)
C[C@H](CO)N1C[C@H](C)[C@@H](CN(C)S(=O)(=O)c2ccccc2)Oc2c(NC(=O)C3CCCCC3)cccc2C1=O	none (no result: G9a block, BAZ2B block, Sfp PPTase inh)
